Test results published in PubChem BioAssay AID624404 (Broad Institute, 2012).
In all, about 1,800 compounds went through this assay and about 710 (39%) were called active. Another 28% or so got no clear call; they are omitted. Not all results are given here. Entries with a potency or affinity are not part of this list. Values without a mark were called inactive.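 Rule for the calls: active = luciferase signal rise whose fitted curve crosses a set activity limit at or below the top valid tested dose; inconclusive = flat fit with 30 to 70% rise, or poor fit; inactive = signal falling, flat within 30%, or crossing above top dose.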

Assay: reporter signal increase, D54 LucT cells – cell-based, luminescence, cherry pick, counter-screen for N-linked glycosylation inhibitor project, dose response (AID 624404);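 note: 0% = median neutral control signal and 100% = twice that signal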
Settings: D54 LucT luciferase reporter counterscreen, 24 h; series mostly up to 19.5 µM; activity increase (luciferase signal): at the top concentration

SMILES	activity increase (luciferase signal)
COc1ccc(CN(C(=O)c2ccc(CN3CCOCC3)o2)C(C(=O)NCC2CCCO2)c2ccc(F)cc2)cc1 (centres undefined)	-5.22%
COc1ccc(CC(=O)N/N=C/c2c(C)n(C)c3ccccc23)cc1OC	-5.77%
COC(=O)COc1cccc2c(=O)n(CC(=O)NCc3ccccc3)ccc12	51.9%
C[C@@H]1[C@@H](Sc2ccccc2)CC(=O)O[C@@H]1c1ccc(-c2ccccc2)cc1	-38%
COc1ccc(-c2nc(C(N)=O)c3[nH]c(=O)n(-c4cccc(Cl)c4)c3n2)cc1OC	20.6%
COc1ccc(OC)c(S(=O)(=O)Nc2ccc(-c3ccc4nnc(C)n4n3)cc2)c1	51.9%
COc1ccc(NC(=O)c2oc3ccccc3c2NC(=O)c2ccco2)cc1	-4.3%
COc1cc(OC)cc(C(=O)c2c(C)c(C#N)c3ccccn23)c1	-23.7%
Cn1c(SCC(=O)Nc2cccc(F)c2)nc2c([nH]c3ccccc32)c1=O	6.37%
CCc1nc(SCC(=O)c2ccc3c(c2)OCCO3)c2ccccc2n1	14.6%
CC(=O)N1N=C(c2ccccc2)OC1c1ccc([N+](=O)[O-])s1 (centres undefined)	34.8%
CCOc1cc(CNc2ccc3cn[nH]c3c2)ccc1OC	-19.4%
CC(=O)c1cccc(Nc2cc(C)nc3c(C)cccc23)c1	4.36%
COC(=O)c1cccc(Nc2c3c(nc4ccccc24)CCC3)c1	19%
Cc1ccc(OCCNC(=O)c2cccc(S(=O)(=O)NCc3ccccc3)c2)cc1	0%
CCN(CC)CCCNc1nc2cc(OC)c(OC)cc2c2nc(-c3ccccc3)nn12	22.1%
CC(C)CCNC(=O)Cn1c(=O)oc2cc(S(=O)(=O)N3CC(C)CC(C)C3)ccc21 (centres undefined)	29.3%
Cc1cc(NC(=O)/C=C/C(=O)N(CC(=O)NC2CCCC2)c2ccc(F)cc2)no1	-17.1%
Cc1cc(Br)ccc1NC(=O)CCCOc1cc(=O)n(C)c2ccccc12	58.2%
O=C(/C=C/Sc1ccccc1)c1ccccc1	12%
O=C(/C=C/Sc1ccc(C(F)(F)F)cn1)c1ccccc1	14.9%
O=C(CSc1c2c(nc3ccc(Cl)cc13)CCCC2)N1CCN(C(=O)c2ccco2)CC1	7.36%

SMILES	activity increase (luciferase signal)
COc1ccccc1N1CCN(S(=O)(=O)CCNC(=O)c2cc(OC)c(OC)c(OC)c2)CC1	28.3%
CCn1c2ccccc2c2cc(NC(=O)c3cc(OC)c(OC)c(OC)c3)ccc21	-0.943%
COCCNc1nc(NCc2ccccc2)nc2ccsc12	-8.4%
Cc1cc(N2CCCCC2)nc(NCc2ccccc2)n1	-31.7%
Cc1cccc2c1NC(=O)/C2=C\C(=O)c1cccs1	20.6%
O=C(NCCC1=CCCCC1)C1CCC(CNc2nc(=S)[nH]c3ccccc23)CC1 (centres undefined)	31.7%
COc1cc(NC(=O)c2ccccc2F)ccc1NC(=O)c1cc2ccccc2o1	8.43%
COC(=O)c1ccccc1-c1ccc(C(c2c(C)[nH][nH]c2=O)c2c(C)[nH][nH]c2=O)o1	-10.3%
COc1cc(C2Sc3ccccc3NC3=C2C(=O)OC3)cc(OC)c1OC (centres undefined)	42.2%
CCOc1ccc(OCC)c(NC(=O)c2nnn(CC(=O)Nc3cc(C)cc(C)c3)c2N)c1	37.3%
CCc1cccc(NC(=O)c2cc(S(=O)(=O)N(C)C)ccc2N2CCCC2)c1	23%
Cc1cnc(NC(=O)c2cc(S(=O)(=O)N(C)C)ccc2N2CCCC2)s1	-29.3%
CCOc1cc(NC(=O)CCl)c(OCC)cc1NC(=O)CCl	11%
CN(C)/N=C/c1ccc(Sc2ccc([N+](=O)[O-])cc2[N+](=O)[O-])o1	4.59%
COc1cc2c(cc1OC)C(C)N(C(=O)Nc1ccccc1)CC2 (centres undefined)	55.9%
COc1ccc(C(=O)/C=C/Sc2nc3ccccc3o2)cc1	40.7%
COc1ccc(CCn2c(Br)nc3c2c(=O)[nH]c(=O)n3C)cc1	57.4%
COc1cc(/C=N/Nc2nc3c(c(=O)n(C)c(=O)n3C)n2Cc2ccccc2)ccc1OC(=O)c1ccco1	-6.13%
COc1cc(C2CC(=O)N(c3ccc(C)cc3)C(=O)C2)cc(OC)c1OC	12.2%
CCN(CC)S(=O)(=O)c1cccc(NC(=O)CN2C(=O)NC3(CCC(C)CC3)C2=O)c1 (centres undefined)	8.57%
CC(C)c1ccc(NC(=O)CN2C(=O)NC3(CCCCCCC3)C2=O)cc1	72.3%
NC(=O)c1ccc2c(=O)n3c(-c4cc(Cl)c(N)c(Cl)c4)csc3nc2c1	15.3%

SMILES	activity increase (luciferase signal)
OCC1OC(n2cnc3c(=S)nc[nH]c32)CC1O (centres undefined)	6.1%
Cc1cccn2c(=O)c3cc(C(=O)NC4CCCC4)n(C)c3nc12	32.5%
Cc1cccn2c(=O)c3cc(C(=O)N4CCCCC4)sc3nc12	51.5%
Cc1cccn2c(=O)c3cc(C(=O)NC4CCCC4)c(=N)n(CC4CCCO4)c3nc12 (centres undefined)	-16.3%
Cc1cccn2c(=O)c3cc(C(=O)NC4CCCC4)c(=N)n(CCc4ccccc4)c3nc12	-47.6%
CCN(CC)CCOc1ccc2c(c1)C(=NNC(=O)c1ccccn1)c1cc(OCCN(CC)CC)ccc1-2	-83.9%
CCc1ccc(NC(=O)Cn2c(=O)n(CCC(=O)NC3CCN(Cc4ccccc4)CC3)c(=O)c3ccccc32)cc1	-6.28%
O=C(CCl)Nc1ccc(Sc2ccc(NC(=O)CCl)cc2)cc1	-72.8%
CC(C)Oc1ccc(C(=O)/C=C2/C(=O)Nc3ccccc32)cc1	19.1%
Cc1[nH][nH]c(=O)c1C(c1ccc(-c2cccc(Cl)c2)o1)c1c(C)[nH][nH]c1=O	32.4%
Cc1[nH][nH]c(=O)c1C(c1ccc(-c2ccc(F)cc2)o1)c1c(C)[nH][nH]c1=O	31.7%
CC1(C(=O)Nc2ccc(Cl)cc2)Cc2c(-c3ccc4c(c3)OCO4)ccnc2O1 (centres undefined)	27.1%
CC1(C(=O)Nc2ccc3c(c2)OCO3)Cc2c(-c3ccc4c(c3)OCO4)ccnc2O1 (centres undefined)	15.3%
CCOC(=O)c1cc2c(ccn2C)n1CC(=O)N1CCN(c2ccccc2)CC1	20.9%
FC(F)(F)c1cccc(Sc2nc(-c3ccccc3)nnc2C(F)(F)F)c1	-9.88%
Nc1nonc1-c1nc2ccccc2n1CC(=O)N/N=C\c1ccc(-c2ccc(Cl)cc2)o1	13.8%
COc1ccc(C(=O)/C=C/c2ccc(OC(=O)c3cc(OC)c(OC)c(OC)c3)cc2)cc1	20.6%
COc1ccc(CCn2c(=N)c(S(=O)(=O)c3ccc(C)cc3)cc3c(=O)n4ccccc4nc32)cc1	255%
N=c1c(C(=O)NCc2ccco2)cc2c(=O)n3ccccc3nc2n1CCc1ccccc1	-10%
Cc1ccc2nc3c(cc(C(N)=S)c(=N)n3CCCOC(C)C)c(=O)n2c1	17.8%
